# Screening data deposited in PubChem BioAssay by National Center for Advancing Translational Sciences (NCATS).
# NPC1 promoter act: qHTS Assay for NPC1 Promoter Activators. 320,000 compounds, 2.4% hits. Potency, µM (highest dose often 9.22 µM), for inactives: at the highest dose activation, actives largely listed as activators. Huh7 NPC1 promoter luciferase reporter, 24 h; note: % of control where 0% means no effect; nearly all actives have a fitted effect of over 60% in size
#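 In 1536-well qHTS, Huh7 cells harboring an NPC1 promoter–luciferase construct received compound for 24 h; activation was quantified by luminescence following luciferase reagent addition.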
# Rab9 promoter act: qHTS Assay for Rab9 Promoter Activators; Huh7 Rab9 promoter-luciferase reporter, luminescence, 24 h; Potency, µM (top dose mostly 9.22 µM), inactives show at the highest dose activation, negative = inhibition, hits mostly activators; 320,000 compounds, 2.8% hits; note: % of control where 0% means no effect; nearly all actives have a fitted effect of over 60% in size
#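 Measured in stably transfected Huh7 cells bearing a Rab9 promoter–luciferase construct: 24 h compound treatment at 37 °C, followed by luminescence detection.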
# SMN2 splice enh: qHTS Assay for Enhancers of SMN2 Splice Variant Expression. HEK293 SMN2-luciferase splicing reporter, luminescence, 30-36 h. Potency, µM (series often up to 46.1 µM), for inactives: top-dose activity change, positive = activation, usual class: activators. 210,000 compounds, 2.8% hits; note: % of control where 0% means no effect; nearly all actives have a fitted effect of over 55% in size
#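 HEK293 cells carry an SMN2 […]–luciferase reporter in which exon 7 inclusion puts luciferase in frame. Cells were plated 10-12 h before compound addition, then incubated 30-36 h at 37C. ONE-Glo luminescence was read; sodium butyrate at 4.5 mM final served as control.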
# ELG1 genotox: qHTS screen for small molecules that induce genotoxicity in human embryonic kidney (HEK293T) cells expressing luciferase-tagged ELG1. 330,000 compounds, 1.3% hits. Potency, µM (series often up to 46 µM), for inactives: top-dose activity change, positive = activation, actives largely listed as activators. AID 504466, 2011. HEK293T ELG1-luciferase reporter, luminescence, 16 h; note: % of control where 0% means no effect; nearly all actives have a fitted effect of over 60% in size
#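 16 hr compound incubation (37 °C, 5% CO2) of HEK293T cells carrying luciferase-tagged ELG1; luciferase then measured by ONE-Glo luminescence after 30 min at RT.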
# FLuc modulator: qHTS profiling assay for firefly luciferase inhibitor/activator using purifed enzyme and Km concentrations of substrates (counterscreen for miR-21 project); 360,000 compounds, 6.9% hits; Potency, µM (top dose mostly 57.5 µM), for the others: top-dose activity change, negative = inhibition, hits mostly inhibitors; Luciferin 4-monooxygenase (Photinus pyralis), P08659; purified FLuc, Km substrates, luminescence inhibition;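 note: plate controls were vehicle for no effect and reference inhibitor for full effect; nearly all actives have a fitted effect of over 55% in size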
# Target sequence (P08659 whole entry, looked up): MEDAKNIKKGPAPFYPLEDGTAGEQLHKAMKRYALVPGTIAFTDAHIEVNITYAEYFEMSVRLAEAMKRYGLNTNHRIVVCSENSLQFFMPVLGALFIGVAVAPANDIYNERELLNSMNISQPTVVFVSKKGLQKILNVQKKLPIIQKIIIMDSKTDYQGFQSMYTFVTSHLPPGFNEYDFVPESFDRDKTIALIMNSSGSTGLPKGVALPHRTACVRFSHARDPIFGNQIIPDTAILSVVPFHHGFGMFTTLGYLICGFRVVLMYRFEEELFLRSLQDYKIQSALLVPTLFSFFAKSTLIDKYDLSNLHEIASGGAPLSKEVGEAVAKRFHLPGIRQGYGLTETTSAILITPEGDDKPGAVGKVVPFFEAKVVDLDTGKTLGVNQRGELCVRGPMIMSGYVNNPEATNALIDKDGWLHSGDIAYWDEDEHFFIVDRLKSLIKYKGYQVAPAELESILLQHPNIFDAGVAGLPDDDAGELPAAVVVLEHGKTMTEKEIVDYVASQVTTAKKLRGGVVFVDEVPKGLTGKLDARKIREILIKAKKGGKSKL
#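 Biochemical qHTS of compounds, final roughly 60 µM downward over six points, against 10 nM purified firefly luciferase using Km concentrations of substrates (10 uM D-luciferin, 10 uM ATP) in Tris acetate pH 7.5 buffer; luminescence output.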
# * = called active by the depositor; ? = inconclusive; . = no result given; ! = not active in a repeat; [ ] = remark or other dose. Sampled rows, rich in hits. Any-hit rate of the full collection: about 7.4%. Calls come from the whole dose curve; as a rule, active = well fitted curve in the direction sought with a large enough effect; inconclusive = small, poorly fitted or top-dose-only effect, or another doubt; inactive = no such curve, though single readings can be large; an effect the other way counts as inactive or inconclusive. Potency is the fitted concentration of half-maximal effect.
SMILES,NPC1 promoter act,Rab9 promoter act,SMN2 splice enh,ELG1 genotox,FLuc modulator
ClC/C=C/CCl,.,.,0.9%,.,.
COc1ccc(/C=C2\SC(=O)N(CC(=O)NNC(=O)c3ccccc3O)C2=O)cc1,6.3%,1.5%,6.6%,2.0%,?
CCc1cc2c(cc3c(=O)n(CCCC(=O)NCc4cccc(Br)c4)ncn32)s1,.,.,5.2%,.,?
CCCC(=O)n1nc(-c2cccnc2)nc1NCc1ccccc1,-1.8%,-0.3%,3.6%,0.7%,2.5%
CCOc1ccccc1NC(=O)CN1C(=O)CSC(C)C1=O (stereo unspecified),-10.8%,-6.1%,-2.5%,0.5%,-3.2%
COc1ccc(NS(=O)(=O)c2cccc(C(=O)N/N=C/c3ccc4c(c3)OCCO4)c2)cc1,0.1%,-2.7%,21.1%,1.2%,-1.2%
Cc1ccc(CN2CCN(Cc3cccc4c3OCO4)CC2CCO)cc1 (stereo unspecified),-5.9%,-2.0%,.,-2.6%,1.0%
CCSc1ncc(/C=N/Nc2ccc([N+](=O)[O-])cc2)n1C,0.794µM*,0.708µM*,?,?,?
COc1ccc(OC)c(CCNC(=O)c2c(C)oc3ncn(CC(C)C)c(=O)c23)c1,.,.,.,.,6.0%
Cc1ccccc1C(=N)c1ccccc1Cc1cccc2ccccc12,.,.,5.0%[9.22 µM],.,.
CCOc1ccc(OCc2cccc(C(=O)N/N=C/c3cccnc3)c2)cc1,0.1µM*,0.1µM*,0.126µM*,0.231µM*,1.51µM*
Nc1ccc2nc(COc3ccccc3)[nH]c2c1,1.4%,14.6%,.,7.2%,?
Cc1c(C)n(CCCN(C)C)c2ncnc(Nc3ccc(F)cc3)c12,-0.6%,7.4%,.,-0.3%,-5.4%
CCCCc1ccc(-c2ccc(Br)cc2)nc1,1.26µM*,1µM*,3.55µM*,?,1.2µM*
CC(=O)c1cccc(N/C=C\C(=O)c2ccc(C)cc2)c1,0.794µM*,0.794µM*,6.31µM*,2.59µM*,0.301µM*
Fc1cccc(/C=N/Nc2nc3ccccc3[nH]2)c1,?,3.16µM*,?,?,8.49µM*
Cc1ccc2c(COC(=O)c3n[nH]c4ccccc34)cc(=O)oc2c1,?,11.7%,.,4.61µM*,5.36µM*
O=C(O)c1cc(-n2c(/C=C\c3ccc(F)cc3)nc3ccccc3c2=O)ccc1Cl,.,.,.,.,23.9µM*
COC(=O)[C@@]1(Cc2ccccc2)[C@H]2c3cc(C(=O)N4CCCC4)n(Cc4cccc5ccccc45)c3C[C@H]2CN1C(=O)c1ccccc1,.,.,-29.8%,.,.
Cc1c(C(=O)O/N=C(\N)c2ccccn2)cccc1[N+](=O)[O-],3.16µM*,0.794µM*,.,2.06µM*,0.301µM*
CCOC(=O)C1CCN(C(=O)CSCc2nc(-c3ccc(OCC)cc3)oc2C)CC1,-2.7%,-11.2%,-79.2%,20.6µM*,?
Cc1cc(C(=O)COC(=O)c2cccc(S(=O)(=O)N(C)C)c2)c(C)n1CC1CCCO1 (stereo unspecified),?,3.55µM*,.,10.1%,0.953µM*
CC[C@H](C)C(=O)O[C@H]1C[C@@H](C)C=C2C=C[C@H](C)[C@H](CC[C@@H]3C[C@@H](O)CC(=O)O3)[C@H]21,2.7%,0.1%,15.8µM*!,-0.5%,3.8%
CN(C)c1ccc(/C=N/NC(=O)CNC(=O)/C=C/c2ccccc2)cc1,?,?,.,?,2.39µM*
CCCOc1ccc(/C=N/Nc2cc(N3CCOCC3)ncn2)c(O)c1,-39.5%,-44.5%,.,17.7%,-4.8%
SMILES,NPC1 promoter act,Rab9 promoter act,SMN2 splice enh,ELG1 genotox,FLuc modulator
O=C(N/N=C/c1cn(-c2ccccc2)nc1-c1ccccc1)c1ccco1,9.2%,16.1%,?,-0.6%,-14.7%
Cc1ccc(-c2n[nH]c(=S)n2/N=C/c2c(C)[nH]n(-c3ccccc3)c2=O)cc1,-2.5%,0.6%,-27.6%,-0.7%,12µM*
CC(C)(C)OC(=O)C[C@@H]1C/C=C\C[C@@H](CC(=O)NCCO)C(=O)NC[C@@H](c2ccccc2)OC1=O,.,.,.,2.2%,.
COc1ccc(-c2nc(SCC(=O)Nc3c(C)cc(C)cc3C)n[nH]2)cc1,.,.,.,.,15.1µM*
CC1CCC/C(=N\NC(=O)Nc2ccccc2)C1 (stereo unspecified),-1.0%,0.8%,.,5.6%,15.1µM*
O=[N+]([O-])c1ccc2oc(-c3ccccc3)nc2c1,?,2.24µM*,15.8µM*,?,?
Cn1ccnc1Sc1ccc(/C=N/NC(=O)c2ccccc2O)cc1[N+](=O)[O-],3.1%,1.0%,-7.3%,7.3%,5.36µM*
CCOC(=O)Cc1csc(N/N=C\c2ccccc2OC)n1,25.9%,19.6%,.,7.6%,10.7µM*
CCS(=O)(=O)N1Cc2ccccc2CC1C(=O)Nc1nc2c(C)cccc2s1 (stereo unspecified),2.2%,0.3%,?,-3.1%,-16.8%
C#CCN1C(=O)S/C(=C\c2ccc(-c3ccc(Cl)c(C(=O)O)c3)o2)C1=O,0.794µM*,1.78µM*,.,16.4µM*,10.7µM*
O=C(Nc1ccc(N2CCOCC2)cc1)c1cnsn1,?,?,2.82µM*,0.164µM*,0.953µM*
O=C(COC(=O)c1cncc(Br)c1)Nc1ccc2c(c1)OCO2,-14.8%,9.5%,15.5%,-3.3%,1.1%
O=c1c2c3c(sc2nc(NCCO)n1CCc1ccccc1)CCCCC3,-17.1%,-5.6%,-3.1%,0.3%,?
O=C(NCc1ccco1)c1ccc(CS(=O)Cc2ccc(Cl)cc2)o1 (stereo unspecified),1.0%,-14.0%,.,0.3%,2.4%
CCOc1ccc(NC(=O)Nc2c(C)n(C)n(-c3ccccc3)c2=O)cc1,-0.4%,-3.3%[1.84 µM],-1.7%,-2.0%,-3.5%
c1c[nH]c(CN2CCOCC2)n1,.,.,-19.5%[9.22 µM],.,.
Cc1ccc(Nc2nnc(-c3ccc(C)c(S(=O)(=O)N4CCOCC4)c3)c3ccccc23)c(C)c1,.,.,1.4%,.,-12.2%
O=C(Nc1ccc2c(c1)OCO2)c1cccc(Cl)c1,3.16µM*,2.24µM*,15.8µM*,?,9.53µM*
Cc1cc(C)c2oc(-c3ccc(C)c(NC(=S)NC(=O)/C=C/c4ccco4)c3)nc2c1,2.7%,9.3%,15.9%,-0.1%,?
N#C/C(=C/c1ccncc1)c1nc2ccccc2c(=O)[nH]1,-2.4%,-8.1%,.,-0.5%,?
Nc1nc(-c2ccccc2)cs1,20.5%,29.3%,11.5%,?,?
CN(Cc1nccn1C)C(=O)C1CCC(=O)N(Cc2cccc(C(F)(F)F)c2)C1 (stereo unspecified),-3.6%,-3.8%,.,0.0%,-0.4%
Cn1c(=O)n(C)c2cc(NS(=O)(=O)c3ccc(Cl)cc3)c(NCc3ccccc3)cc21,.,.,7.1%,.,15.1µM*
